Targets with a hit are over-represented here; the source holds about 8,800 in all. About 0.5% of all pairs of compound and target were hits. A number with no mark means an inactive call.
Assays:
Experiment in all cases: log2 fold change, soluble protein after heating vs DMSO (PISA); higher = thermal stabilisation; K562 lysate, 10 uM; active = over 0.2 and 3.5 SD of the protein, either way, in both replicates (recomputed)
vemurafenib = compound: CCCS(=O)(=O)Nc1ccc(F)c(C(=O)c2c[nH]c3ncc(-c4ccc(Cl)cc4)cc23)c1F [vemurafenib]
Method in brief: (§1)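 Values give the log-two fold change in thermal stability against solvent controls, from duplicates. Crude K562 extract at 1 mg/mL protein, made by dounce homogenisation in PBS pH 7.4 with 1 mM MgCl2, was treated with 10 μM compound for 30 min. After 3 min heating across 48°C-58°C, aliquots were pooled, adjusted to 0.5% NP-40 at 4°C and centrifuged at 21,000xg for 90 min. The supernatant was measured by TMTpro 16plex LC-MS/MS with channel sums equalised.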

[1] = compound: CCCS(=O)(=O)Nc1ccc(F)c(C(=O)c2c[nH]c3ncc(Cl)cc23)c1F
Method in brief: as §1

barasertib = compound: CCN(CCCOc1ccc2c(Nc3cc(CC(=O)Nc4cccc(F)c4)[nH]n3)ncnc2c1)CCOP(=O)(O)O [barasertib]
Method in brief: as §1

[2] = compound: CC[C@@H]1C(=O)N(C)c2cnc(Nc3ccc(C(=O)NC4CCN(C)CC4)cc3OC)nc2N1C1CCCC1
Method in brief: as §1

volasertib = compound: CC[C@@H]1C(=O)N(C)c2cnc(Nc3ccc(C(=O)N[C@H]4CC[C@H](N5CCN(CC6CC6)CC5)CC4)cc3OC)nc2N1C(C)C [volasertib]
Method in brief: as §1

[3] = compound: CCn1c(C(=O)N(C2CC2)C2CC2)cc2c3c(ncn3C)c(Nc3cc(C)n(C)n3)nc21
Method in brief: as §1

[4] = compound: CCn1cc(-c2ccnc3[nH]c(-c4cccc(CN(C)C)c4)cc23)c(-c2ccc(NC(=O)N(C)C)cc2)n1
Method in brief: as §1

[5] = compound: CN1CCC(CNc2ccc3ncc(-c4cccc(OC(F)(F)F)c4)n3n2)CC1
Method in brief: as §1

saracatinib = compound: CN1CCN(CCOc2cc(OC3CCOCC3)c3c(Nc4c(Cl)ccc5c4OCO5)ncnc3c2)CC1 [saracatinib]
Method in brief: as §1

sotrastaurin = compound: CN1CCN(c2nc(C3=C(c4c[nH]c5ccccc45)C(=O)NC3=O)c3ccccc3n2)CC1 [sotrastaurin]
Method in brief: as §1

Chain of UniProt P41219 (P41219 whole entry, looked up): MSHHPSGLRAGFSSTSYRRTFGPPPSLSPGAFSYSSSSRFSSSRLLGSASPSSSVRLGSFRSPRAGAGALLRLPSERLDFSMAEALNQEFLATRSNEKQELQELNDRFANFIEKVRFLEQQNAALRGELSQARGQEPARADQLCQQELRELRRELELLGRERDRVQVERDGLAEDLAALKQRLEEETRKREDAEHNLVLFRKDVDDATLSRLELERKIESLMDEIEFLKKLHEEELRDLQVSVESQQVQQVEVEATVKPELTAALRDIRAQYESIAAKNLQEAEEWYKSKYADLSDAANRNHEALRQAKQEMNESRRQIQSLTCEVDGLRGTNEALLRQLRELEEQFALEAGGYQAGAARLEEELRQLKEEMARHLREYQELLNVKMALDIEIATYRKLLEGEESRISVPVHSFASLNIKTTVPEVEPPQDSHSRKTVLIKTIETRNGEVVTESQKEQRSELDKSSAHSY
Chain of UniProt Q9UHX1 (Q9UHX1 whole entry, looked up): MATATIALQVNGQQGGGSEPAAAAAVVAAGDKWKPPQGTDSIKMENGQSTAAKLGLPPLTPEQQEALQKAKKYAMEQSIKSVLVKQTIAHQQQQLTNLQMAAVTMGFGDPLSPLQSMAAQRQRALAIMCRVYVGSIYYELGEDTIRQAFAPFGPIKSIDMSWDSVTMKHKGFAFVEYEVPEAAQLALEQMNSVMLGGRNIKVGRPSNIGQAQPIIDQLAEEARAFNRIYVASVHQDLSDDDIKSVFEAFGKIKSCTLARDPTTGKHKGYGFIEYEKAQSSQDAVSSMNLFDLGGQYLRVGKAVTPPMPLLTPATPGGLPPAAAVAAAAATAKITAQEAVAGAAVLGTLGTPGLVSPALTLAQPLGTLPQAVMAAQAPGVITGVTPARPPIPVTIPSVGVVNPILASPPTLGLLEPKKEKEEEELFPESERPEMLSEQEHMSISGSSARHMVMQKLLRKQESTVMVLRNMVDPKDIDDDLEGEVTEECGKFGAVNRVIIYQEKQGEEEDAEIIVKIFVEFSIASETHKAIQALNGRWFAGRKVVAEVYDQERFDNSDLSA
Chain of UniProt O00764 (O00764 whole entry, looked up): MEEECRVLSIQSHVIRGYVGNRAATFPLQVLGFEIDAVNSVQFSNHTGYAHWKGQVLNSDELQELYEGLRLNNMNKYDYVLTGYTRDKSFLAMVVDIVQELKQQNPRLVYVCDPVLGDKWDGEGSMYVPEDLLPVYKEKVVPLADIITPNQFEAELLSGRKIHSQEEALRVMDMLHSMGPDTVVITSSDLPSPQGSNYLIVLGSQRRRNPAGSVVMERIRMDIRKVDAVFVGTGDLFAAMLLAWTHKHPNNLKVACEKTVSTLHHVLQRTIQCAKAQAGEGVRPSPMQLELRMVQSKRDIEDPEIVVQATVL
Chain of UniProt Q15366 (Q15366 whole entry, looked up): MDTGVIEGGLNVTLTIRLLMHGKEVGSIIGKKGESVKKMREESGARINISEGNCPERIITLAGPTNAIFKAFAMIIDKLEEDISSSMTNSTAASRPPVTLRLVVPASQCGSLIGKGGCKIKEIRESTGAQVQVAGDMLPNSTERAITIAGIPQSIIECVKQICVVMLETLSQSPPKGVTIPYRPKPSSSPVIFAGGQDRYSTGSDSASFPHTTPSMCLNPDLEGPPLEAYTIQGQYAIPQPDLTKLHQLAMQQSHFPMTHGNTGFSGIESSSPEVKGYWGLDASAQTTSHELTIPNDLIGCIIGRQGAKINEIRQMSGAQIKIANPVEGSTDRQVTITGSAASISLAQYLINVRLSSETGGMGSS
Chain of UniProt P78395 (P78395 whole entry, looked up): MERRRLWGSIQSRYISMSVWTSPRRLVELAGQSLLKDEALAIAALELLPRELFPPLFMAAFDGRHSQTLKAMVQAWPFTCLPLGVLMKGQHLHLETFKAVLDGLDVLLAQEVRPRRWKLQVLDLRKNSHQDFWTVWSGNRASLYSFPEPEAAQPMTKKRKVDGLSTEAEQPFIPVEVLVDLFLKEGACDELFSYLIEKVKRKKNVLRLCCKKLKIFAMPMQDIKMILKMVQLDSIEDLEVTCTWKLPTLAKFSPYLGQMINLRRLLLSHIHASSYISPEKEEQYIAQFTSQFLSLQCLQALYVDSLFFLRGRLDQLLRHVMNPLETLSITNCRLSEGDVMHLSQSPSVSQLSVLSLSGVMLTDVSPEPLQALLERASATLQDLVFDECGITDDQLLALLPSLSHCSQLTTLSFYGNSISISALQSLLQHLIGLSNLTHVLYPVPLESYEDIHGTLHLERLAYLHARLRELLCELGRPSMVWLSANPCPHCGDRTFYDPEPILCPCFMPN
Chain of UniProt Q99541 (Q99541 whole entry, looked up): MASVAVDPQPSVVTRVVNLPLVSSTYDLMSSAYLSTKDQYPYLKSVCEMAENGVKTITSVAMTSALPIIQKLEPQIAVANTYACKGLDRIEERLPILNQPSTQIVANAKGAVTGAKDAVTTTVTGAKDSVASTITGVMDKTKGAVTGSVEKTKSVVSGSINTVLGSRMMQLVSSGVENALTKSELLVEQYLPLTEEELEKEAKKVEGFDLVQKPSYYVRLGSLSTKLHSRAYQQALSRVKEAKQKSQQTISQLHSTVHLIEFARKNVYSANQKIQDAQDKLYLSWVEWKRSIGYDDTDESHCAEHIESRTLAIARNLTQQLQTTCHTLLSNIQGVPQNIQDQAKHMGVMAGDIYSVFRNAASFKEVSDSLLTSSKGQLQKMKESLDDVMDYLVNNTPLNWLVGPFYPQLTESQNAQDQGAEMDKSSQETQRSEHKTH
Chain of UniProt Q9Y606 (Q9Y606 whole entry, looked up): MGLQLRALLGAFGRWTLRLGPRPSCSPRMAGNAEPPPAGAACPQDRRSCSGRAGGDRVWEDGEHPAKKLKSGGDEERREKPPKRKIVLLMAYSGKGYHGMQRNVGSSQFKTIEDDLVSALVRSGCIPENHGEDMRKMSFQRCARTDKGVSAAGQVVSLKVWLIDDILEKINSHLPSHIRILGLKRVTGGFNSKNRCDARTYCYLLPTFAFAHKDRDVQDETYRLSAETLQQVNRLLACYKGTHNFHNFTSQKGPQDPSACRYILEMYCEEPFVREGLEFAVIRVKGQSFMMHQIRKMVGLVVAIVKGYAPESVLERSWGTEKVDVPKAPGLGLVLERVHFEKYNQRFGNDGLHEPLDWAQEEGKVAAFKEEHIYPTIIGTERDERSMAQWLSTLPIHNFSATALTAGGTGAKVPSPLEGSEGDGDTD
Chain of UniProt Q9H7Z7 (Q9H7Z7 whole entry, looked up): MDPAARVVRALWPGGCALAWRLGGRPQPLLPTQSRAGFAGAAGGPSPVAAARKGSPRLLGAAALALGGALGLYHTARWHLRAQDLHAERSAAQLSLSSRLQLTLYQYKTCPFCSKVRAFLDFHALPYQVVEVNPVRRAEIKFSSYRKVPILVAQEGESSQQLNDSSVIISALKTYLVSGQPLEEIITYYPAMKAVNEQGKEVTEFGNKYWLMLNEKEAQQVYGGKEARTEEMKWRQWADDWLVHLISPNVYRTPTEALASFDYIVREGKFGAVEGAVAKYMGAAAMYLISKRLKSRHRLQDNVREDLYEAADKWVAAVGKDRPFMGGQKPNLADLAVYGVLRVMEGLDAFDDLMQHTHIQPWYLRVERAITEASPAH
Chain of UniProt Q9BUL8 (Q9BUL8 whole entry, looked up): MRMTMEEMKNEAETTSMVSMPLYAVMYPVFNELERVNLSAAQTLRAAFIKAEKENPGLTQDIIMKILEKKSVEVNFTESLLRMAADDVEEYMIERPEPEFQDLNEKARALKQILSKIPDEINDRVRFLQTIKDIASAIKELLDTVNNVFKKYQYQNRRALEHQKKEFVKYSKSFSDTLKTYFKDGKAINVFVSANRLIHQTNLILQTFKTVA
Chain of UniProt Q9HBH1 (Q9HBH1 whole entry, looked up): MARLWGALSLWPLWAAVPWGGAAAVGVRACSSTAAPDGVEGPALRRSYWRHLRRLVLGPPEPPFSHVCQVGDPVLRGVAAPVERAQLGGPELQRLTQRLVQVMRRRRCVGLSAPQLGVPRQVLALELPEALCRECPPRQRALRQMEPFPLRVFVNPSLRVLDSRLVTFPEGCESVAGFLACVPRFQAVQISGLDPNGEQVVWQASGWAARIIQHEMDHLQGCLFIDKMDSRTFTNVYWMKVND
Chain of UniProt O75569 (O75569 whole entry, looked up): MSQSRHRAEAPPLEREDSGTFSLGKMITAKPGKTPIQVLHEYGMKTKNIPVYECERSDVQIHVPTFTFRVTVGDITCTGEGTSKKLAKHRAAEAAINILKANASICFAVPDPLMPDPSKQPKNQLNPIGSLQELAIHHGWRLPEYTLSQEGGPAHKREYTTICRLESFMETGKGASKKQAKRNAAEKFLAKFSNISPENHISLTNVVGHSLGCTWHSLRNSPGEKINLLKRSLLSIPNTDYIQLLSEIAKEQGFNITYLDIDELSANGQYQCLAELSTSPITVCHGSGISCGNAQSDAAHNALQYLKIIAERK
Chain of UniProt Q9BZE2 (Q9BZE2 whole entry, looked up): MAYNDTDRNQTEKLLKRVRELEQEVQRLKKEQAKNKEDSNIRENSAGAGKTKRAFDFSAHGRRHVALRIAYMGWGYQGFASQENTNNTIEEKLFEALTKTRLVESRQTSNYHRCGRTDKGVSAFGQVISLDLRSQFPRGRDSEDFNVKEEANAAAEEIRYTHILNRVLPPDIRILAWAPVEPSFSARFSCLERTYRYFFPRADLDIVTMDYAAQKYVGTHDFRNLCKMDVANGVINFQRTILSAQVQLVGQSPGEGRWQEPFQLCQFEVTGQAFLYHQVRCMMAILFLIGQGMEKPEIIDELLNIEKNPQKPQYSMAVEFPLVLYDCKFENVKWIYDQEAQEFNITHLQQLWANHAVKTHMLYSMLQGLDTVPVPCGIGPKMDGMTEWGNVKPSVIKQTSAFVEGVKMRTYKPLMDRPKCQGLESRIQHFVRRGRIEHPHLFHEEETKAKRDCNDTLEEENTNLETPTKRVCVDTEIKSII
Chain of UniProt Q03393 (Q03393 whole entry, looked up): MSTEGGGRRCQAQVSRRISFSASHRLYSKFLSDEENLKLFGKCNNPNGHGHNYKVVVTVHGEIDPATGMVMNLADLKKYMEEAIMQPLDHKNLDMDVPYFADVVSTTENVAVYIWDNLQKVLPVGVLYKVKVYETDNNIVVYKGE

Row | Target | log2 fold change (vemurafenib) | log2 fold change [1] | log2 fold change (barasertib) | log2 fold change [2] | log2 fold change (volasertib) | log2 fold change [3] | log2 fold change [4] | log2 fold change [5] | log2 fold change (saracatinib) | log2 fold change (sotrastaurin)
1 | PES1 (UniProt O00541) | 0.009 | 0.023 | -0.019 | -0.074 | -0.04 | 0.017 | -0.043 | 0.052 | 0.007 | 0.028
2 | PKN1 isoform 2 (UniProt Q16512) | 0.013 | 0.049 | -0.006 | 0.013 | -0.009 | 0.024 | -0.055 | -0.483 (active) | 0.002 | -0.143
3 | PCBP2 isoform 3 (UniProt Q15366) | -0.059 | -0.004 | -0.006 | -0.021 | -0.003 | 0.057 | -0.022 | -0.002 | -0.017 | -0.006
4 | PDXDC1 (UniProt Q6P996) | -0.005 | -0.02 | 0.008 | 0.03 | -0.059 | -0.004 | -0.031 | -0.067 | -0.005 | 0.015
5 | PGLS (UniProt O95336) | -0.033 | -0.027 | 0.067 | -0.055 | 0.027 | 0.036 | 0.051 | -0.114 | 0.039 | 0.006
6 | PCBD2 (UniProt Q9H0N5) | 0.004 | -0.017 | 0.013 | 0.018 | 0.016 | 0.031 | -0.237 | 0.11 | -0.05 | 0.055
7 | PI4KB (UniProt Q9UBF8) | 0.222 (active) | 0.011 | -0.051 | 0.049 | -0.026 | -0.016 | -0.038 | 0.134 | -0.006 | 0.012
8 | PLIN2 (UniProt Q99541) | 0.014 | -0.01 | 0.073 | 0.033 | 0.003 | 0.048 | 0.033 | -0.181 | 0.019 | 0.007
9 | PUS1 (UniProt Q9Y606) | 0.026 | 0.002 | 0.055 | -0.086 | -0.077 | 0.028 | -0.058 | -0.02 | 0.035 | -0.027
10 | PDCD4 (UniProt Q53EL6) | 0.014 | 0.02 | 0.024 | -0.023 | -0.03 | 0.029 | -0.029 | -0.013 | 0.009 | 0.001
11 | PRAME (UniProt P78395) | 0.028 | -0.012 | 0.003 | -0.086 | -0.009 | 0.017 | -0.058 | 0.011 | 0 | 0.018
12 | PTGES2 (UniProt Q9H7Z7) | 0.547 (active) | 0.06 | -0.107 | -0.108 | 0.159 | -0.053 | -0.003 | -0.18 | -0.029 | 0.058
13 | PMS2 (UniProt P54278) | -0.015 | -0.028 | 0.033 | -0.072 | -0.147 | 0.101 | -0.02 | 0.012 | -0.004 | 0.001
14 | PDF (UniProt Q9HBH1) | -0.012 | 0.03 | 0.028 | -0.118 | -0.004 | 0.01 | -0.014 | -0.181 | 0.032 | -0.02
15 | POLB (UniProt P06746) | -0.013 | 0.003 | -0.029 | -0.013 | -0.025 | 0.032 | -0.015 | -0.07 | 0.033 | 0.048
16 | PDIA4 (UniProt P13667) | -0.007 | -0.02 | -0.028 | 0.017 | 0.012 | -0.008 | 0.036 | -0.045 | 0.012 | 0
17 | PUS3 (UniProt Q9BZE2) | 0.083 | 0.036 | 0.074 | -0.058 | -0.007 | 0.071 | 0.193 | -0.195 | 0.018 | 0.052
18 | PGGT1B (UniProt P53609) | -0.159 | 0.004 | 0 | -0.041 | 0.1 | 0.006 | 0.011 | 0.008 | 0.028 | -0.029
19 | PDCD10 (UniProt Q9BUL8) | -0.021 | -0.002 | 0.006 | -0.012 | 0.007 | 0 | -0.269 (active) | 0.029 | 0.016 | 0.04
20 | PKP3 isoform 2 (UniProt Q9Y446) | -0.087 | 0.05 | -0.01 | 0.061 | -0.005 | 0.05 | 0.027 | -0.088 | -0.037 | 0.001
21 | PRKD3 (UniProt O94806) | -0.148 | -0.057 | 0.161 | -0.25 | -0.06 | -0.143 | -0.876 (active) | 0.219 | – | 0.086
22 | PRKRA (UniProt O75569) | -0.012 | 0.031 | -0.042 | -0.082 | -0.052 | 0.041 | 0 | -0.016 | 0.03 | 0.009
23 | PUF60 (UniProt Q9UHX1) | 0.002 | 0.015 | -0.005 | 0.002 | 0.003 | -0.015 | 0.116 | -0.018 | 0 | -0.02
24 | POLR2M (UniProt P0CAP2) | 0.014 | 0.02 | 0.021 | -0.108 | -0.024 | 0.008 | -0.055 | 0.067 | -0.007 | 0.041
25 | PDXK (UniProt O00764) | 0.005 | -0.001 | -0.014 | 0.329 (active) | 0.025 | -0.004 | -0.134 | 0.156 | -0.023 | -0.016
26 | PREP (UniProt P48147) | 0.028 | 0.011 | -0.003 | -0.025 | -0.025 | 0.023 | 0.008 | -0.013 | 0.005 | 0.001
27 | PTS (UniProt Q03393) | 0.33 (active) | 0.044 | 0.051 | 0.054 | 0.014 | 0.02 | -0.045 | 0.01 | 0.104 | 0.057
28 | PI4KA (UniProt P42356) | 0.005 | 0.014 | 0 | 0.007 | -0.064 | 0.019 | -0.069 | 0.164 | 0.016 | 0.056
29 | PRPH isoform 2 (UniProt P41219) | 0.03 | -0.05 | -0.13 | -0.102 | -0.028 | 0.098 | 0.132 | -0.1 | 0.071 | 0.036

From the supplement of paper PMC10849652
